# According to the supplement of paper PMC11732987, “Enantioselective OTUD7B fragment discovery through chemoproteomics screening and high-throughput optimisation” (Communications Chemistry, 2025):
# Unmarked numbers belong to inactive results.
# How the values were obtained:
# Assay in all cases: log2 ratio of Biotin-Ahx-Ub-VS probe labelling (fragment/DMSO); higher = less target engagement (more negative = stronger competition), active = hit call of the paper (q ≤ 0.05, log2 ratio ≤ -1)
# Details in all cases: compound concentration: 200 uM; treatment time: 3 h
# USP9X = USP9X (UniProt Q93008)
# In short: (§1)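 Labelled DUBs from HEK293T lysate were NeutrAvidin-enriched, digested with LysC and trypsin, and run by diaPASEF LC-MS/MS. Before that, each 495 µg sample in Tris/CHAPS/IGEPAL buffer with protease inhibitors was treated in triplicate with fragment at 200 µM or vehicle for 3 h, then with Biotin-Ahx-Ub-VS at 0.5 µM final for 1 h. Values are average log2 ratios of fragment over vehicle by unpaired t-test, based on global-median-normalised Spectronaut label-free quantities from proteins with ≥2 unique peptides.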
# UniProt O00487 = biological target: UniProt O00487
# Sequence of UniProt O00487 (O00487 whole entry): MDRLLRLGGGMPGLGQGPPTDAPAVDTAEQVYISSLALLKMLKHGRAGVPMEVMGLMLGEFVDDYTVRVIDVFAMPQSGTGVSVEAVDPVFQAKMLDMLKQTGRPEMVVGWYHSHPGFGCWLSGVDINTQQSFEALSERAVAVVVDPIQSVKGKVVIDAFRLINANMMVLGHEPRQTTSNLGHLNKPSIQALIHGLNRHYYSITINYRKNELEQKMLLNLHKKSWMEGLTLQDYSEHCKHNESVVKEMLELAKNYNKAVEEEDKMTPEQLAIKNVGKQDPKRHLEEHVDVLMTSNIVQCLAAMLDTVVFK
# In short: as §1
# UniProt O00507 = biological target: UniProt O00507
# Sequence of UniProt O00507 (O00507 whole entry): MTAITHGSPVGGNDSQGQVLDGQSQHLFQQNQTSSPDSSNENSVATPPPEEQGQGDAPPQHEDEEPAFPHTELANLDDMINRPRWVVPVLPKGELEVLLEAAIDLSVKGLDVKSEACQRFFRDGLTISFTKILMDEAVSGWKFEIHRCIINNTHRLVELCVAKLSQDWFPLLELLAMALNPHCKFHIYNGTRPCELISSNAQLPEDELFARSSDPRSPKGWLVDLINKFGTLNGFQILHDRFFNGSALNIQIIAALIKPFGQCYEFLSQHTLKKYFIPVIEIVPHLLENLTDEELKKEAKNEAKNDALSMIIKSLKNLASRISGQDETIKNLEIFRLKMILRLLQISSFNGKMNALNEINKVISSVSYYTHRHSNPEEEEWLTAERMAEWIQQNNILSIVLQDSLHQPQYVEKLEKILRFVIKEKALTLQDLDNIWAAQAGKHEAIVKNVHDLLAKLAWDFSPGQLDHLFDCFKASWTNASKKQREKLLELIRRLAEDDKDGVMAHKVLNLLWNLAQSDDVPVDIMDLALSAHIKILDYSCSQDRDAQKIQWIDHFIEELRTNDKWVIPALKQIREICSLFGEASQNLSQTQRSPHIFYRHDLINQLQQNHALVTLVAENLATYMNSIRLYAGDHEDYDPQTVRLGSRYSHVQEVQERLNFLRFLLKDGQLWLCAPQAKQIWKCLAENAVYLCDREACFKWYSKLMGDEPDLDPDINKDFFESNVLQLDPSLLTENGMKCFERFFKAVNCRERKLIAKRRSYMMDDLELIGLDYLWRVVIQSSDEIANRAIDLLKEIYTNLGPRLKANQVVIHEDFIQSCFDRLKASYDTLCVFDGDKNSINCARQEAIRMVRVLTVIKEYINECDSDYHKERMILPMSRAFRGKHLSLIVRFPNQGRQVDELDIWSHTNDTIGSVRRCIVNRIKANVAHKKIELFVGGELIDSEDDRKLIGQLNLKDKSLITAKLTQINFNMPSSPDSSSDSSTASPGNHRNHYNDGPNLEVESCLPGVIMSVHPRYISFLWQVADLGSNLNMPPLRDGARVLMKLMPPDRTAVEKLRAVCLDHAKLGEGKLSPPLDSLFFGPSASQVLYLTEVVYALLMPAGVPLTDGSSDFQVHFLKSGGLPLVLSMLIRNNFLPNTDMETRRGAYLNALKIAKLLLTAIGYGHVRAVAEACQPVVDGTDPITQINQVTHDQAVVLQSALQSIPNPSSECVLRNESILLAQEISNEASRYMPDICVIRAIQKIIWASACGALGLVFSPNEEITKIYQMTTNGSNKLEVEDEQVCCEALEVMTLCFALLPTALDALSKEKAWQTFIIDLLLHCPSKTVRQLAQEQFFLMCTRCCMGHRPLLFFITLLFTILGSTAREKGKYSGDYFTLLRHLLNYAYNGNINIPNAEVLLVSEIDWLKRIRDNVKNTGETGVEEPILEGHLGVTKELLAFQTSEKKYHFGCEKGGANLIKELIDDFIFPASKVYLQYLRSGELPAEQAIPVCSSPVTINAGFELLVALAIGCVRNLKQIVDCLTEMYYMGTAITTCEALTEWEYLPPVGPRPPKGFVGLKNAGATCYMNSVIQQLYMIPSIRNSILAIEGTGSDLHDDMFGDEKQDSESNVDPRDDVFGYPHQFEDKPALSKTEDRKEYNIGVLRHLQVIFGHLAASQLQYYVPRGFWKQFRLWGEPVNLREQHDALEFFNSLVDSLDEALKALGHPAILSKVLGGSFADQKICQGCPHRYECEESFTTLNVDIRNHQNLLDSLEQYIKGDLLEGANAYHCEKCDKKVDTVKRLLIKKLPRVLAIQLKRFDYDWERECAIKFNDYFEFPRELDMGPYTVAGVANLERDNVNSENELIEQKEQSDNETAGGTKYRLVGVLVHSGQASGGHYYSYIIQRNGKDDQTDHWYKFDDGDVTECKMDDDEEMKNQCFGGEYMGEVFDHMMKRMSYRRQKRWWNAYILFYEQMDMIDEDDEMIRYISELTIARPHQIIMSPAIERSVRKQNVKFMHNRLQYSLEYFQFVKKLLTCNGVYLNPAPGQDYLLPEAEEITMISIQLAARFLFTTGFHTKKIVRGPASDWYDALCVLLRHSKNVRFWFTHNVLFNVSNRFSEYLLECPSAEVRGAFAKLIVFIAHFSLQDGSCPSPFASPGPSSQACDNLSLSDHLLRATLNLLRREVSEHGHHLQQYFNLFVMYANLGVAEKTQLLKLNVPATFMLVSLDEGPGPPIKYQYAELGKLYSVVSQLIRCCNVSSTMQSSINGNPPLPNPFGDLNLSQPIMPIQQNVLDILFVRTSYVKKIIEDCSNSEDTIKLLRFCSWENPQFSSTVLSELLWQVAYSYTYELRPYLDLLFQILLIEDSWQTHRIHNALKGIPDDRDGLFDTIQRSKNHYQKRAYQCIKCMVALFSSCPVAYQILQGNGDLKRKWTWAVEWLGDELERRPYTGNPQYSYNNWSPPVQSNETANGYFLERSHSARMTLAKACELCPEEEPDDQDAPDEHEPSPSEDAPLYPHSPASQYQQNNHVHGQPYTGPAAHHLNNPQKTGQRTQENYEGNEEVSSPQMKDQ
# In short: as §1
# UniProt P51784 = biological target: UniProt P51784
# Sequence of UniProt P51784 (P51784 whole entry): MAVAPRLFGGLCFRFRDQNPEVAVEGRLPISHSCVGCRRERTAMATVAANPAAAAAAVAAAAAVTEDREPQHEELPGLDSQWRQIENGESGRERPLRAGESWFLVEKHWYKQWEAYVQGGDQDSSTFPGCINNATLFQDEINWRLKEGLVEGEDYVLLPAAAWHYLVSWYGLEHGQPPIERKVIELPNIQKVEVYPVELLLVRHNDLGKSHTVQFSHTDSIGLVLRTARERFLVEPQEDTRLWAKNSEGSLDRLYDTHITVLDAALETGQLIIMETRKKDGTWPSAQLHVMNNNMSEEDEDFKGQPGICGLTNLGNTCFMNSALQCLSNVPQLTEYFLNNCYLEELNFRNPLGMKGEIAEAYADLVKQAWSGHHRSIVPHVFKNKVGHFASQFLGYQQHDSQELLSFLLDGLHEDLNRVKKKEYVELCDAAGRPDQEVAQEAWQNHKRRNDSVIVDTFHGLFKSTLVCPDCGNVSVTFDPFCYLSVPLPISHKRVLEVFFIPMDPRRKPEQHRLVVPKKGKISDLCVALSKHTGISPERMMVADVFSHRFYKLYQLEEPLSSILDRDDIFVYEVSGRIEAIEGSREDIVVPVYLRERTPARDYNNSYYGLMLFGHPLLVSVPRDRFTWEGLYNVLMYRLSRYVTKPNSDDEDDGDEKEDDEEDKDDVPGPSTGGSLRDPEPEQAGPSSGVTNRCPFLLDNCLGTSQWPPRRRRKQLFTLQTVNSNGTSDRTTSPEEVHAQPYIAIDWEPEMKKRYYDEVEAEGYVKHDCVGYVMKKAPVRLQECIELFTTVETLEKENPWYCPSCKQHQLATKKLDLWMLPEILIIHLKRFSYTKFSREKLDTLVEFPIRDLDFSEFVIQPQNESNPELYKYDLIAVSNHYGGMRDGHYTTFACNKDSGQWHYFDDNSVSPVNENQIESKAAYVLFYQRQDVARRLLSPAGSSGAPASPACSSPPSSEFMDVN
# In short: as §1
# UniProt Q5T2D3 = biological target: T1, UniProt Q5T2D3
# T1 sequence (whole entry): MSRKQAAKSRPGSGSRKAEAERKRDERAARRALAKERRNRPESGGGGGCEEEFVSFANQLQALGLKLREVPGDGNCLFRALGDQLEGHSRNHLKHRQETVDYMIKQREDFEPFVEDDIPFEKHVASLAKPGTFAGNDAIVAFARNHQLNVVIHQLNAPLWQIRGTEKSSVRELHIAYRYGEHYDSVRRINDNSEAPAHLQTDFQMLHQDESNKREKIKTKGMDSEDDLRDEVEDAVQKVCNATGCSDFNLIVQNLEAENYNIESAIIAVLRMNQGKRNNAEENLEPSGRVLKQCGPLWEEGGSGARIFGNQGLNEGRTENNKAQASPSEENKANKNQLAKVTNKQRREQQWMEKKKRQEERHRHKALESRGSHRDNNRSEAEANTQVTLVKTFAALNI
# In short: as §1
# UniProt Q8TE49 = biological target: T2, UniProt Q8TE49
# T2 sequence (whole entry): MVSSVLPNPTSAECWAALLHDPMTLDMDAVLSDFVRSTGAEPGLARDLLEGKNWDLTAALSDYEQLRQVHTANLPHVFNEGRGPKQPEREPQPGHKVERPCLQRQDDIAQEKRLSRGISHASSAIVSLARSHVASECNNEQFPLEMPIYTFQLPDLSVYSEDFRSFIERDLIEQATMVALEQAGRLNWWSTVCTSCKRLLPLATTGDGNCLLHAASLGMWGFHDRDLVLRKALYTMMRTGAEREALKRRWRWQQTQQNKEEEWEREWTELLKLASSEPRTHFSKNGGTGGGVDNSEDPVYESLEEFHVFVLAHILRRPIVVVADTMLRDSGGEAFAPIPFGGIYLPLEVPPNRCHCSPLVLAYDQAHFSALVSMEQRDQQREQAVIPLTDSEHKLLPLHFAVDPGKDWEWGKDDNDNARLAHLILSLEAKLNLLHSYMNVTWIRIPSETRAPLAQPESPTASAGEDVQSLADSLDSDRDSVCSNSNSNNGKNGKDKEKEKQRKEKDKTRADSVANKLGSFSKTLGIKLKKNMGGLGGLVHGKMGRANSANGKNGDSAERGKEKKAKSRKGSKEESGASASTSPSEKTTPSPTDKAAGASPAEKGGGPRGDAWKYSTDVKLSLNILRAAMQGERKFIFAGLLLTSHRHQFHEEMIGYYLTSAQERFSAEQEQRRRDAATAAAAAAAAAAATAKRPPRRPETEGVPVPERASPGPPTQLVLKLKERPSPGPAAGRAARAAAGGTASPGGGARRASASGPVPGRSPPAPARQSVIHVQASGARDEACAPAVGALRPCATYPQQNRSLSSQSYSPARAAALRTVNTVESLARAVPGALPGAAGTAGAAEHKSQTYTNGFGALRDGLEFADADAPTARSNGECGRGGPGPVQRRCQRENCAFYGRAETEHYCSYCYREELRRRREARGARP
# In short: as §1
# UniProt Q9P2H5 = biological target: T3, UniProt Q9P2H5
# T3 sequence (whole entry): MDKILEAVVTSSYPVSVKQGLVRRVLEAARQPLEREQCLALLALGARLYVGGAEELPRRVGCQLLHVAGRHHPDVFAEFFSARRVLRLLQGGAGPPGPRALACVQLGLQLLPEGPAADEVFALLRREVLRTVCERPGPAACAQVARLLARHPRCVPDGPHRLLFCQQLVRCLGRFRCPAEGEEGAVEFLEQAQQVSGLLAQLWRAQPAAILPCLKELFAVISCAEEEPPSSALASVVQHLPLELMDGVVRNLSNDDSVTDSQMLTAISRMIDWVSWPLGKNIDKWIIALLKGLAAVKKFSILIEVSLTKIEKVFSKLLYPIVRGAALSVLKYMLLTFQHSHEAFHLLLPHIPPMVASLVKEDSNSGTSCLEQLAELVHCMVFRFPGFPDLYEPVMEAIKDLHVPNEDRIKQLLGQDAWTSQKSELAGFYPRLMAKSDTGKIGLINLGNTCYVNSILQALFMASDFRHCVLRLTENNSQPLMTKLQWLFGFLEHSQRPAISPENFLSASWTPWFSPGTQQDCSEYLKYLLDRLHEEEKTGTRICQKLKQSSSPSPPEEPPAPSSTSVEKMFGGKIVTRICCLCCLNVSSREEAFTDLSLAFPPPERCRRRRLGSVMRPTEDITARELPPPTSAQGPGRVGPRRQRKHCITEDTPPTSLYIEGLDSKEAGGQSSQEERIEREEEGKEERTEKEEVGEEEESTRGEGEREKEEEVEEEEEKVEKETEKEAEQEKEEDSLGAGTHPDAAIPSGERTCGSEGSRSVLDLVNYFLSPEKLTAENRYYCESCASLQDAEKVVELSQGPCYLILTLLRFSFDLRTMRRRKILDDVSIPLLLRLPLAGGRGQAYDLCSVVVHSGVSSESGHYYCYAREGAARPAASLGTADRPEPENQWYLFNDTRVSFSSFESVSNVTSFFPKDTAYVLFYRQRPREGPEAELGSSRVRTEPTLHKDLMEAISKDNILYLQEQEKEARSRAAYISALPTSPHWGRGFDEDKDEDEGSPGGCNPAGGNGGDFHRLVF
# In short: as §1
# UniProt Q9UGI0 = biological target: T4, UniProt Q9UGI0
# T4 sequence (whole entry): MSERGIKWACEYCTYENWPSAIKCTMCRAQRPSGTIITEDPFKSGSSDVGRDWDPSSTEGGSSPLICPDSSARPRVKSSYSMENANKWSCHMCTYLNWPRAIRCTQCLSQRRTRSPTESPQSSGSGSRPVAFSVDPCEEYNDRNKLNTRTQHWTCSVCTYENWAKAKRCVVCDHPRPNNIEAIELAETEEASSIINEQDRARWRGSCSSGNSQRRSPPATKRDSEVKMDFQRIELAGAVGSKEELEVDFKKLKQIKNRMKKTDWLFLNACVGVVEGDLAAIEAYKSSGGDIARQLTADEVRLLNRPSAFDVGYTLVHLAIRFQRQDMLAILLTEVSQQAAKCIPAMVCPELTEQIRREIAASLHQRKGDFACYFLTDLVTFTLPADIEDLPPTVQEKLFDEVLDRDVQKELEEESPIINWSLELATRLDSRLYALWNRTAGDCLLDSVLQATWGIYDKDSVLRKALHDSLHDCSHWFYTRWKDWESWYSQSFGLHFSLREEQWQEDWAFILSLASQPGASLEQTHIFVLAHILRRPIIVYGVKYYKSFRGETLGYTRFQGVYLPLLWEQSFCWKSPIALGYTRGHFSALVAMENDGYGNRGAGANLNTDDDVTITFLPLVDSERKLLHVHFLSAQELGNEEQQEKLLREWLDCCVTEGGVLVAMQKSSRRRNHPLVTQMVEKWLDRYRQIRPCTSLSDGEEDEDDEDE
# In short: as §1
# YOD1 = biological target: T5, YOD1 (UniProt Q5VVQ6)
# T5 sequence (whole entry): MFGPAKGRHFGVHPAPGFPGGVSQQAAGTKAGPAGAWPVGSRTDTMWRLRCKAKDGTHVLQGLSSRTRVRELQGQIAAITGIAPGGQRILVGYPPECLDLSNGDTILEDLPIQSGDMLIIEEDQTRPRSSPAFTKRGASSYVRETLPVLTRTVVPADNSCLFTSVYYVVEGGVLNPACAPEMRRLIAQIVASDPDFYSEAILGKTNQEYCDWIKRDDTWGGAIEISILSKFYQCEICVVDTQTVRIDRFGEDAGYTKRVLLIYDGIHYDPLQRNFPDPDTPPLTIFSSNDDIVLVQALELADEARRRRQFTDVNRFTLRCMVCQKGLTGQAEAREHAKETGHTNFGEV
# In short: as §1
smiles,measurement,setting,value
CN(C(=O)CCl)c1nc2ccccc2s1,log2 ratio of Biotin-Ahx-Ub-VS probe labelling,USP9X,-0.325
same,log2 ratio of Biotin-Ahx-Ub-VS probe labelling,UniProt O00487,-0.00105
same,log2 ratio of Biotin-Ahx-Ub-VS probe labelling,UniProt O00507,0.257
same,log2 ratio of Biotin-Ahx-Ub-VS probe labelling,UniProt P51784,-0.083
same,log2 ratio of Biotin-Ahx-Ub-VS probe labelling,UniProt Q5T2D3,-0.0566
same,log2 ratio of Biotin-Ahx-Ub-VS probe labelling,UniProt Q8TE49,-0.558
same,log2 ratio of Biotin-Ahx-Ub-VS probe labelling,UniProt Q9P2H5,-0.266
same,log2 ratio of Biotin-Ahx-Ub-VS probe labelling,UniProt Q9UGI0,-1.12 (active)
same,log2 ratio of Biotin-Ahx-Ub-VS probe labelling,YOD1,0.155
